Screening results (PubChem)
Luc counter = blocks Kinase-Glo luciferase, a counter-screen artifact; Q27757; Kinase-Glo luciferase, ATP luminescence, 8 min; Potency, µM (doses to about 38.3 µM), for inactives: top-dose activity change, negative = inhibition, most hits filed as inhibitors; hit rate 0.28% among 200,000; AID 1379; active = well fitted inhibition curve with a large enough effect; inconclusive = small, poorly fitted or top-dose-only effect; note: potency is the fitted concentration of half-maximal effect; nearly all actives have a fitted effect of over 60% in size
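Kinase-Glo luciferase light output from ATP and luciferin was measured with 10 uM ATP, within the enzyme's linear range. Buffer: 50 mM imidazole pH 7.2, 50 mM KCl, 7 mM MgCl2, 0.01% Tween 20, 0.05% BSA; luminescence read after 8 min at ambient temperature.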
LMNA splice mod = changes lamin A minigene splicing in HeLa cells | HeLa LMNA splicing GFP/RFP minigene ratio, 48 h | Potency, µM (doses to about 46.1 µM), without a hit: at the top dose ratio change, negative = inhibition, hits mostly inhibitors | hit rate 0.01% among 200,000; active = well fitted inhibition curve with a large enough effect in the signal ratio, with a control signal flat, not every such curve was filed as active; inconclusive = small, poorly fitted or top-dose-only effect, or effect the other way, or a change in a side signal; the % refers to the signal ratio; note: potency is the fitted concentration of half-maximal effect
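Read-out is the ratio of GFP to DsRed2 object intensity, acquired by 488 nm laser-scanning cytometry on HeLa lamin A-EGFP minigene reporter cells. Compound incubation 48 hrs at 37 °C in Opti-MEM with 2% FBS; DMSO 0.5% final.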
HPGD inh = HPGD (human) dehydrogenase inhibition. Potency, µM, without a hit: top-dose activity change, negative = inhibition, usual class: inhibitors. hit rate 4.3% among 150,000. P15428. purified HPGD, NADH fluorescence kinetic, PGE2 substrate; note: potency is the fitted concentration of half-maximal effect
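20 nM HPGD preincubated 15 min at room temperature with compound in 50 mM Tris-HCl pH 8, 0.01% Tween 20. Started with 1 mM NAD+ and 30 uM prostaglandin E2; NADH fluorescence (360/450 nm) read 5 times over 30-s intervals, last minus first.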
IMPase inh = cell-permeable inhibitors of inositol monophosphatase (IMPase); P97697; CHO-M1 cells, IP1 accumulation, HTRF TR-FRET ratio; inhibition (IP1 accumulation), % at 46.1 µM; 120,000 tested, under 10 active; AID 901; active = well fitted curve in the direction sought with a large enough effect in the signal ratio, not every such curve was filed as active; inconclusive = small, poorly fitted or top-dose-only effect, or a change in a side signal; inactive = no such curve, though single readings can be large or run the other way; the % refers to the signal ratio;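 note: cells stimulated with carbachol in lithium chloride buffer; plate controls were DMSO basal wells for no effect and reference inhibitor wells for full effect; higher means more IMPase inhibition seen as more IP1 and lower FRET ratio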
Target sequence (P97697 whole entry, looked up): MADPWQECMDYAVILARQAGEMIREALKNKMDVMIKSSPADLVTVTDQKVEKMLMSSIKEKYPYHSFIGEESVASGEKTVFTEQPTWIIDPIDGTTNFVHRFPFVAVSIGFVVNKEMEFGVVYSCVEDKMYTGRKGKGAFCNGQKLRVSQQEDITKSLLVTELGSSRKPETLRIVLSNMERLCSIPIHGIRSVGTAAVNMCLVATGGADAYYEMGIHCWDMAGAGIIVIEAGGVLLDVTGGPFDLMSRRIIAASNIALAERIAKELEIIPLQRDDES
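The IP-One HTRF competitive assay in carbachol-stimulated CHO-M1 cells quantifies cellular IP1. Compounds spanned up to 46 uM final, and activity is expressed as AC50 from concentration-response fits of the ratio and donor data.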
PNC inhibitor = blocks assembly of the perinucleolar compartment; activity change (PNC), negative = inhibition, % at 10 µM; PC3M PTB-GFP, PNC prevalence imaging, 16 h; hits give low values; hit rate 3.1% among 140,000;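 active = readout at or below -70, meaning at least 70% loss of cells showing the perinucleolar compartment, a nuclear body marking cancer cells; inconclusive = readout between -30 and a set limit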;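 note: plate controls were DMSO wells for no effect and camptothecin positive control wells for full effect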
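Read-out is percentage of cells bearing a perinucleolar compartment, from automated 20x imaging of fixed, Hoechst-stained PC3M PTB-GFP cells. Cells were seeded 4 h, then exposed 16 h to compound (23 nl of library stock) in duplicate plates.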
ALDH1A1 inh = blocks purified human ALDH1A1 activity | P00352 | Purified ALDH1A1, NADH fluorescence, propionaldehyde substrate | Potency, µM (highest dose often 75.3 µM), inactives show at the top dose activity, negative = inhibition, most hits filed as inhibitors | hit rate 7.3% among 220,000;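 note: potency is the fitted concentration of half-maximal effect; plate controls were no enzyme wells and a reference inhibitor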
Target sequence (P00352 whole entry, looked up): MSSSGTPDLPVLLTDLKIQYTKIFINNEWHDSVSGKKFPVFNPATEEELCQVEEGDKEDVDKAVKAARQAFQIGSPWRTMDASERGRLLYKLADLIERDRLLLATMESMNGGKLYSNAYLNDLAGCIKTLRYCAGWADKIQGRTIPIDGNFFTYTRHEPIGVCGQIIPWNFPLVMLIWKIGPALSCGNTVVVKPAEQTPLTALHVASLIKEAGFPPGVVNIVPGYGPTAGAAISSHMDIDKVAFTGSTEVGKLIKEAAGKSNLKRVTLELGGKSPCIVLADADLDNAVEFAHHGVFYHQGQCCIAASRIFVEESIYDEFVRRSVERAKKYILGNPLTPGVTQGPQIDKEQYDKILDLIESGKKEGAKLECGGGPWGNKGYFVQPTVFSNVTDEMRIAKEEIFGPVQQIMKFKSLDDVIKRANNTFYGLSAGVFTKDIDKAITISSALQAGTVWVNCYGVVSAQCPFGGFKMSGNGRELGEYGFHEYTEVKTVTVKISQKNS
Numbers without * were called inactive; ? = inconclusive; nt = not tested or not shown; ! = repeats disagree; [ ] = dose if it differs, or a comment. The list is not random: actives were taken first. Their share in the collection is about 10%. Unless noted, calls come from the whole dose curve; as a rule, active = well fitted inhibition curve with a large enough effect (not every such curve was filed as active); inconclusive = small, poorly fitted or top-dose-only effect, or another doubt; inactive = no such curve, though single readings can be large or run the other way. Unless noted, % is set by controls: 0 for no effect and ±100 for the full control effect.

SMILES	Luc counter	LMNA splice mod	HPGD inh	IMPase inh	PNC inhibitor	ALDH1A1 inh
COc1ccc(-c2cnc3ncnn3c2N)cc1	-1%	4%[46 µM]	nt	nt	nt	6%
COC(=O)C1(Cc2ccccc2)C=C2C(=C(C(C)C)C(=O)C2C)CN1 (centres undefined)	-2%	nt	?	nt	nt	?
O=C(NCCn1cccc1)c1cccc2ccccc12	-3%	13%	32µM*	-13	12	-4%
O=c1cc(O)n(-c2ccccc2)c(=S)[nH]1	2%	-6%	-12%	-3	-100*	?
O=C(Nc1ccc2c(c1)OCO2)C(c1ccccc1)N1CCN(C(=O)c2ccco2)CC1 (centres undefined)	14%	13%	-19%	0	14	3µM*
Cc1c(N=C2NN=C(c3ccc(Cl)cc3)CS2)c(=O)n(-c2ccccc2)n1C	3%	10%[46 µM]	nt	nt	nt	18µM*
CC(=O)Nc1cccc(NC(=O)CSc2nc(C)c(C)c(C)c2C#N)c1	-4%	-13%	?	5	-28	10µM*
Cc1ccc(C2C(C#N)=C(N)Oc3cc(C)oc(=O)c32)o1 (centres undefined)	1%	nt	nt	nt	nt	?
Cc1ccc(C(=O)Nc2sc(C)c(-c3ccccc3)c2C(N)=O)cc1[N+](=O)[O-]	-6%	5%	25µM*	-3	30	10µM*
Cc1ccccc1CSc1nc2c(c(=O)[nH]1)CCC2	-8%	?	3.5µM*	5	3	9%
COC(=O)c1sccc1S(=O)(=O)N(CC(=O)NCc1ccc(C)cc1)c1ccc(Cl)cc1	nt	-18%[46 µM]	nt	nt	nt	nt
COCCn1nnnc1CN1CCC(C)CC1	-4%	-4%	-7%	-2	-100*	?
O=C(Nc1ccc2c(c1)OCCO2)NC1CCCCC1	-2%	6%	-10%	6	?	7%
Cc1ccc(S(=O)(=O)/N=C2/NC(=O)/C(=C/c3ccccc3)S2)cc1	4%	nt	nt	nt	nt	?
c1csc(CNc2ncncc2-c2ccc3c(c2)OCO3)c1	-7%	-1%	?	nt	nt	?
COc1ccc(N(Cc2cccs2)C(=O)Nc2cccc(Cl)c2)cc1	nt	-10%[46 µM]	nt	nt	nt	nt
O=C1ON=C(c2ccccc2)/C1=C/c1ccc(OS(=O)(=O)c2ccccc2)cc1	3%	-7%	10µM*	nt	?	11µM*
O=C1/C(=C/c2cccnc2)Oc2cc(OS(=O)(=O)c3ccc(F)cc3)ccc21	-2%	-8%	16µM*	-4	14	8.9µM*
Cc1ccc(C(=O)NCC(=O)OCC(=O)Nc2cc(C)c(C)cc2[N+](=O)[O-])cc1	1%	9%	-13%	nt	-19	-9%
O=C(COC(=O)c1ccc(Br)o1)Nc1ccc(S(=O)(=O)N2CCCC2)cc1	3%	-3%	-13%	4	-80*	?
O=Cc1c(-c2ccc(F)cc2)nc2ccccn12	-5%	nt	nt	nt	nt	?
O=S(=O)(c1ccc(NC(=S)N/N=C/c2c3ccccc3cc3ccccc23)cc1)N1CCOCC1	1%	nt	nt	nt	nt	10µM*
O=C(CN1C(=O)C2C3C=CC(C4CC34)C2C1=O)OCC(=O)c1ccccc1 (centres undefined)	0%	17%	?	nt	13	-11%
COc1cc(-c2nnc3sc(Cc4ccccc4)nn23)cc(OC)c1OC	-1%	8%	?	10	22	22µM*
CCCCC(=O)NCCc1cc2ccc(OC)cc2[nH]c1=O	-2%	3%	?	-2	-100*	-1%
SMILES	Luc counter	LMNA splice mod	HPGD inh	IMPase inh	PNC inhibitor	ALDH1A1 inh
O=C(NC1CC1)c1ccc(F)cc1Cl	-4%	-14%	20µM*	-4	1	-6%
Cc1cc(C)n(-c2cc(N3CCN(C(=O)c4cccc(F)c4)CC3)ccc2[N+](=O)[O-])n1	4%	?	-13%	nt	12	4.5µM*
c1ccc(CCn2cnc3ccccc32)cc1	0%	nt	nt	nt	nt	15%
CCn1nnc(NC(=O)c2cccnc2)n1	2%	0%	25µM*	-2	24	-13%
CCCCOc1ccc(-c2nnn(CC(=O)NCc3ccco3)n2)cc1	-1%	-17%	-12%	12	18	-4%
COc1ccc(C(NC(=O)c2cccc(F)c2)c2ccccc2)cc1 (centres undefined)	nt	?	nt	?	36	?
CCOC(=O)c1ccc(NC(=O)Cn2nnc(-c3ccc(F)cc3)n2)cc1	2%	1%	0%	2	19	1%
CCOC(=O)c1cccc(NC(=O)CCS(=O)(=O)c2cccc3nsnc23)c1	1%	-7%	?	8	?	22µM*
N/C(=N\OC(=O)CC1CCCCC1)c1cccc([N+](=O)[O-])c1	0%	6%	-10%	nt	16	13µM*
COc1cc2c(cc1OC)C(C1C(=O)CC(C)(C)CC1=O)N(C(=O)CCl)CC2 (centres undefined)	1%	18%	-11%	nt	-80*	?
COc1ccc(NC(=O)c2cc3c(=O)n(C)c4cc(Cl)ccc4c3s2)cc1Cl	nt	2%[46 µM]	nt	nt	nt	nt
O=C(/C=C/Nc1ccccc1Br)c1ccccn1	13µM*	?	-22%	7	-4	-12%
CCc1ccc(NC(=O)CN2C(=O)C(=O)c3ccccc32)cc1	nt	nt	nt	1	nt	nt
O=C(Nc1ccc2c(c1)OCO2)Nc1ccc2c(c1)OCO2	-4%	-1%[46 µM]	nt	nt	nt	-4%
O=C1Nc2ccccc2Oc2cc([N+](=O)[O-])cc(Oc3ccccc3)c21	1%	?	-11%	nt	14	0%
CCCN(C(=O)Cn1ncc2c(=O)oc3ccccc3c21)c1cccc(C)c1	-5%	-2%	3%	-2	-25	11µM*
NC(=S)n1[nH]c(-c2ccc([N+](=O)[O-])cc2)c(N=Nc2cccc([N+](=O)[O-])c2)c1=O	3%	?	nt	nt	nt	25µM*
CCC(=O)Nc1nonc1-c1nc2ccccc2n1Cc1ccccc1	1%	-14%	-16%	11	?	?
CCOC(=O)C1(C)C=C(Nc2ccc(O)cc2)C(=O)N1c1ccc(O)cc1 (centres undefined)	2%	?	-6%	nt	-12	3.5µM*
Cc1ccc(N2CC(C(=O)OCc3ccc([N+](=O)[O-])cc3)CC2=O)cc1 (centres undefined)	8%	8%	25µM*	5	-28	11µM*
CCOc1ccc(CCNC(=O)c2ccc(CSCc3ccccc3C)o2)cc1OCC	nt	-23%[46 µM]	nt	nt	nt	nt
Cc1ccc(S(=O)(=O)/C(C#N)=C/c2c(N3CC(C)OC(C)C3)nc3c(C)cccn3c2=O)cc1 (centres undefined)	-4%	0%	2.2µM*	10	?	?
CCCCC/C=C\C/C=C\C/C=C\CCCCCCC(=O)NC(C)C(=O)O (centres undefined)	2%	nt	-5%	nt	nt	-5%
